# Screens (PubChem BioAssay)
# mHTT-CaM PPI inh = disrupts binding of mutant huntingtin to calmodulin | 190,000 compounds, 3.6% hits | P42858 | AID 1671202 | inhibition, % at 15 µM | AlphaScreen His-mHTT/GST-CaM binding, luminescence;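 also: 0% = both proteins with DMSO and 100% = one protein alone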
# Target sequence (P42858 whole entry, looked up, stated change not applied): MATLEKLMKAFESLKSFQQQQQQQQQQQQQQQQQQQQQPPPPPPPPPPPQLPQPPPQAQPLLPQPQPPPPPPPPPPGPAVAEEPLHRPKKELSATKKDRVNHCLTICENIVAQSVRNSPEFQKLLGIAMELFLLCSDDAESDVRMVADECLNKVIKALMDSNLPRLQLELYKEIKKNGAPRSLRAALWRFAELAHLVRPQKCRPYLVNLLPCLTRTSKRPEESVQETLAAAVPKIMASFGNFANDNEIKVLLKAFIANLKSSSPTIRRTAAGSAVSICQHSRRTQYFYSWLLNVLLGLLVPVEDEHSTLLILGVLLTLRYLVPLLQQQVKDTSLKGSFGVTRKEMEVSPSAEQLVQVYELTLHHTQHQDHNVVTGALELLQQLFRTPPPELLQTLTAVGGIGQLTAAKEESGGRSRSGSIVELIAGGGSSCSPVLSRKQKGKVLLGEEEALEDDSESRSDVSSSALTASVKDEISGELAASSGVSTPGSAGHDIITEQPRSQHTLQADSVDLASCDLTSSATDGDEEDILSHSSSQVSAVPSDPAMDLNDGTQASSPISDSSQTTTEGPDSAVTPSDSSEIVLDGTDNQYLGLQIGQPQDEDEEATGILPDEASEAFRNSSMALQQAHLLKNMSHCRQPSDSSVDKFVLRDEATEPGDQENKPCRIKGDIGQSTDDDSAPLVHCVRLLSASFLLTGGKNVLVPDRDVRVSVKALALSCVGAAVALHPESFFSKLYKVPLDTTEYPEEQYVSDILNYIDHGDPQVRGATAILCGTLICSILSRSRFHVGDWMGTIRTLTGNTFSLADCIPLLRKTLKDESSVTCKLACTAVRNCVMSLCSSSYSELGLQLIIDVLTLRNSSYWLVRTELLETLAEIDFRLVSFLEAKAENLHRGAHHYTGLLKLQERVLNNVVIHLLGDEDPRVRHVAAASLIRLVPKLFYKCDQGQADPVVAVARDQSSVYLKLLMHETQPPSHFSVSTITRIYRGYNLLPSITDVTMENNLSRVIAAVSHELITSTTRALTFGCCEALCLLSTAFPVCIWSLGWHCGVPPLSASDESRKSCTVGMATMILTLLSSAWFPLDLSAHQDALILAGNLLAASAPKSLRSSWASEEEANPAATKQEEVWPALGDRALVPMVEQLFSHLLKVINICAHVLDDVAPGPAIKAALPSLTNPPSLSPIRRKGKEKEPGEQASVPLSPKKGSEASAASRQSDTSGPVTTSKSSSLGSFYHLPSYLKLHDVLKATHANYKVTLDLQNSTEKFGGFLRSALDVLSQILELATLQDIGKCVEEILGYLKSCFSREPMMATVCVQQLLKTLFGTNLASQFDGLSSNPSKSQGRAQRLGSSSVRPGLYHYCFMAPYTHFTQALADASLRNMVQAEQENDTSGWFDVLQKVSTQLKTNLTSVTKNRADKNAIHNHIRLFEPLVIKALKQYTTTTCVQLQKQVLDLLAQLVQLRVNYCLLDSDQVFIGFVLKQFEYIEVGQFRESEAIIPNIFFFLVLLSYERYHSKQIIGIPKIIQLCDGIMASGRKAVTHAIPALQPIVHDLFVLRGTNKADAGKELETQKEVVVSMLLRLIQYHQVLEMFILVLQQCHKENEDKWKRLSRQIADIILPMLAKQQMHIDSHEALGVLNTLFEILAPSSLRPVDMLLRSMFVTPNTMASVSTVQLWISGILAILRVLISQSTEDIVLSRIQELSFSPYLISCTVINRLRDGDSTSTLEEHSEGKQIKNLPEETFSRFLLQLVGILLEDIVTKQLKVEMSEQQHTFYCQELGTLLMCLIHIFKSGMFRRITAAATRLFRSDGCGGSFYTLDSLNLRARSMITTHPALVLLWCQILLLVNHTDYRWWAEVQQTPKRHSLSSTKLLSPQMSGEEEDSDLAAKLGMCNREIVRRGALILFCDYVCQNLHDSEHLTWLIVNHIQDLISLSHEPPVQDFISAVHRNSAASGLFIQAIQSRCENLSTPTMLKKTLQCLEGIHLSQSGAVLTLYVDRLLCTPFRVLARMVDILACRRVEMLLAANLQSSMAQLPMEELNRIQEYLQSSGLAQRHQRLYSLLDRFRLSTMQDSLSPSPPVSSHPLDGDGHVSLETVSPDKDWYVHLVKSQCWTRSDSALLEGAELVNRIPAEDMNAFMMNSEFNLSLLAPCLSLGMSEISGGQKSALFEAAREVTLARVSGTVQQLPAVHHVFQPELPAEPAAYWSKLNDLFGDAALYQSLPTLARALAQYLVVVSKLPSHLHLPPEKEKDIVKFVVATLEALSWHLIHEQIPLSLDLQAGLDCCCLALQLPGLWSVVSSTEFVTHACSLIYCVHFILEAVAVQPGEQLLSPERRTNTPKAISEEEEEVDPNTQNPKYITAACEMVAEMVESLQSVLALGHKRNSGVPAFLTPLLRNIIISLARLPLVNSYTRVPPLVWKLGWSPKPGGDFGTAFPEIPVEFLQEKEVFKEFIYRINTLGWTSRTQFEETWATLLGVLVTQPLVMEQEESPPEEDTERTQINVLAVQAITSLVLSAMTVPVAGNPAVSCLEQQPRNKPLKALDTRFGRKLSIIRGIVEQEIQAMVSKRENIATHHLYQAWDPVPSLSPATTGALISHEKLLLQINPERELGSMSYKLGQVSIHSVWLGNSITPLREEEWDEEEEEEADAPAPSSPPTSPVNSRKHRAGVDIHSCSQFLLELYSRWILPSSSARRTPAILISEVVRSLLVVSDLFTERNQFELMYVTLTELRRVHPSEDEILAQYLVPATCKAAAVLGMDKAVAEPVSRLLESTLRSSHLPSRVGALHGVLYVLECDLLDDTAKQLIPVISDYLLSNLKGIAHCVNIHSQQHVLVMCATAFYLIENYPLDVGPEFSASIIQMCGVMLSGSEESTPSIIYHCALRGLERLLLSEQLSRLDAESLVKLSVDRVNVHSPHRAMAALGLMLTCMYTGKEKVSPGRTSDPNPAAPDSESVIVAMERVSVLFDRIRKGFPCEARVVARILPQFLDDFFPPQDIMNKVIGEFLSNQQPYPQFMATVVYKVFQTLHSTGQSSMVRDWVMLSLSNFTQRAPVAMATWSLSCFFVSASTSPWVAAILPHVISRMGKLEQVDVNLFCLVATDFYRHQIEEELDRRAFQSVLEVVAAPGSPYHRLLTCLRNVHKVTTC
# Pf apPOL block = Pf-apPOL DNA polymerase inhibition; Recombinant Pf-apPOL, molecular beacon fluorescence, 1.5 h; AID 1794808; 210,000 compounds, 0.25% hits; inhibition, % at 10 µM
# * marks the source's active call; other numbers are inactive results; x = no result given. Rows were chosen to be rich in hits. Some 3.6% of all compounds tested hit in one or more screens of this group. Rule as the data show it: active = inhibition above about 50%; inactive = the rest.
SMILES,mHTT-CaM PPI inh,Pf apPOL block
COc1ccc(-n2c(/C=C/c3ccc(N(C)C)cc3)nc3ccccc3c2=O)cc1,-17,0
Cc1ccc(CN2CCN(Cc3ccccc3)CC2)cc1,1,-11
CCN(CC)c1ccc(CN2CCN(c3ccccc3)CC2)cc1,51*,0
COc1ccccc1-c1c(C)oc2cc(OC(=O)N(C)C)ccc2c1=O,-3,-6
Cc1ccc(C2=NCC(=O)Nc3ccc(Br)cc32)cc1,97*,-69
Cc1ccc(S(=O)(=O)OCC23CCC(=O)C=C2CCC2C4CCC(=O)C4(C)CCC23)cc1 (configuration not stated),x,14
OCCN(CCc1ccccc1)Cc1ccccc1,-14,-6
O=C(CN1C(=O)CN=C(c2ccccc2)c2cc(Cl)ccc21)NCc1cccc(Cl)c1,91*,-12
O=Cc1cn(Cc2nc(C(c3ccccc3)c3ccccc3)no2)c2ccccc12,-6,-6
O=C(Nc1ccc(F)c(Cl)c1)C1c2ccccc2C(=O)N2CCCCC12 (configuration not stated),2,-5
O=c1oc2ccccc2c(O)c1C(c1ccccc1[N+](=O)[O-])c1c(O)c2ccccc2oc1=O,24,-5
CCN(CC)C(=O)c1ccc2c(c1)C1C=CCC1C(c1ccc([N+](=O)[O-])cc1)N2 (configuration not stated),70*,-2
CN1CCN(c2ccc3ncc(=O)n(C)c3n2)CC1,-2,-1
C#CC(C)(C)N1CCC(O)C2CCCC21 (configuration not stated),1,1
O=c1[nH]c(O)c(C=C2C=Nc3ccc(OCc4ccccc4)cc32)c(=O)[nH]1,76*,-3
S=C(S)N1CCCCC1,x,1
CCN1C(=O)NC(=O)/C(=C/c2cn(CC(=O)NCc3ccco3)c3ccccc23)C1=O,51*,-1
COc1ccc(N2CCN(Cc3cccc(Cl)c3Cl)CC2)cc1,56*,5
COc1ccc(CN2CCN(c3cccc(Cl)c3)CC2)cc1O,12,-5
OC(CN(Cc1ccccc1)Cc1ccccc1)c1ccc2cc[nH]c2c1 (configuration not stated),68*,3
CCN1C(=O)NC(=O)/C(=C/c2cn(CC(=O)NCCOC)c3ccccc23)C1=O,5,-6
O=[N+]([O-])c1ccc(N2CCOCC2)c2nonc12,x,-84
COc1ccccc1CN1CCN(Cc2cccc(F)c2)CC1,1,-11
COc1cc(/C=C/[N+](=O)[O-])cc(I)c1O,52*,-3
NCCc1csc2c1CCCC2,65*,x
SMILES,mHTT-CaM PPI inh,Pf apPOL block
Brc1ccc(CN2CCN(c3ccccc3)CC2)cc1,1,-6
CCOc1ccc(/C=C/[N+](=O)[O-])cc1,19,-1
O=c1c2ccccc2nc(/C=C/c2cccnc2)n1-c1ccccc1,0,0
CN(C)c1ccc(C2N(c3ccccn3)C(=O)C3CCCN32)cc1 (configuration not stated),6,-10
Nc1nc2ccccc2c(-c2cccc3ccccc23)c1CN1CC1,98*,x
O=P(Nc1ccccc1I)(Oc1ccccc1)Oc1ccccc1,-25,-2
COc1ccc(/C=C/[N+](=O)[O-])cc1Br,67*,-2
CC(C)C(=O)NC(Oc1ccccc1)C(Cl)(Cl)Cl (configuration not stated),-16,-4
COc1ccc(Cl)cc1NC(=O)C1c2cc(OC)c(OC)cc2C(=O)N2CCCCC12 (configuration not stated),79*,-4
O=[N+]([O-])c1cccc(CN2CCN(c3cccc(Cl)c3)CC2)c1,24,-4
CN1CCN(Cc2ccc[nH]2)CC1,30,-6
O=[N+]([O-])c1ccc(N2CCN(Cc3ccccc3)CC2)cc1,x,2
Cc1cccc(N2CCN(Cc3ccc(N(C)C)cc3)CC2)c1C,67*,-14
CC1(C)Cc2c(C#N)c(N3CCNCC3)nc(Cc3ccccc3)c2CO1,3,2
CCN(CC)C(=O)c1ccc(NC(=O)c2ncn[nH]2)cc1,21,1
COc1ccccc1N1CCN(C(=O)C(O)(c2ccccc2)c2ccccc2)CC1,82*,-13
Cc1[nH]c2ccc(F)cc2c1CCN,4,1
COc1cc(/C=C/[N+](=O)[O-])cc(Br)c1O,52*,-1
O=C(COc1cccc(Cl)c1)N1CCCN(C2CCN(Cc3ccccc3)C2=O)CC1 (configuration not stated),75*,0
O=C1CN=C(c2ccccc2Br)c2cc(Cl)ccc2N1,18,-9
O=[N+]([O-])c1ccc(N2CCNCC2)cc1NCCc1ccccc1,91*,-3
O=c1[nH]c(=S)[nH]c(O)c1C=C1C=CC=N1,x,89*
CN1C(=O)N(C)C(=O)C(CCc2ccncc2)(Cc2cccs2)C1=O,-3,1
CCOc1ccccc1N1CCN(Cc2ccc(F)c(Br)c2)CC1,68*,-1
CN(C)c1ccc([N+](=O)[O-])c2cccnc12,14,x
SMILES,mHTT-CaM PPI inh,Pf apPOL block
O=[N+]([O-])c1ccc(CN2CCN(c3ccc(F)cc3)CC2)cc1,16,49
O=S(=O)(Nc1cccc(C(F)(F)F)c1)c1cccc2n[se]nc12,7,-3
COc1ccc(N2CCN(Cc3ccc(Cl)cc3)CC2)cc1,34,-6
O=[N+]([O-])c1ccc(N2CCN(Cc3ccc(Cl)c(Cl)c3)CC2)cc1,41,-14
CCN1C(=O)NC(=O)/C(=C/c2cn(CC(=O)N3CCCCC3)c3ccccc23)C1=O,7,1
CCCn1cc(C(=O)Nc2ccc3c(c2)OCCO3)c2cccnc21,-3,-3
COc1ccc(OC)c(NP(=O)(Oc2ccccc2)Oc2ccccc2)c1,74*,0
CN1CCN(Cc2ccco2)CC1,0,78*
O=[N+]([O-])c1c(Br)c([N+](=O)[O-])c2n[nH]nc2c1Br,88*,-4
Cc1cccc(N2CCN(Cc3ccccc3)CC2)c1C,-15,-6
CN(Cc1ccccc1)C(=C(Cl)Cl)/C(=C1\NCCN1Cc1ccc(Cl)nc1)[N+](=O)[O-],65*,-5
COCCN1CCC(N2CCCN(C(=O)COc3ccc(F)c(F)c3)CC2)C1=O (configuration not stated),21,-2
C#CCOc1c(I)cc(/C=C/[N+](=O)[O-])cc1OC,14,0
Fc1ccc(CCNCc2ccc3c(c2)OCO3)cc1,-8,3
Fc1ccc(N2CCN(Cc3cccc(F)c3)CC2)cc1,9,-6
O=[N+]([O-])c1cc2nonc2c2n[nH]nc12,10,x
CCCCC(=O)N1CCC2(C1)C(=O)N(C)c1ccc(OC)cc12 (configuration not stated),-3,-4
O=[N+]([O-])c1ccc(N2CCN(Cc3ccccc3F)CC2)cc1,-3,1
COc1ccc(Cl)cc1NC(=O)C1c2ccccc2C(=O)N2CCCCC12 (configuration not stated),2,-5
CCOc1cc(/C=C/[N+](=O)[O-])cc(Br)c1O,78*,-15
CC12CC(=O)C3C(CCC4=CC(=O)CCC43C)C1CCC2=O (configuration not stated),-3,x
N#CC(=Cc1cnc[nH]1)S(=O)(=O)c1cccs1,x,-1
O=[N+]([O-])c1ccc(NC23CC4CC(CC(C4)C2)C3)c2ncccc12,1,-1
CC1N=C(c2ccccc2)c2ccccc2N(CC(=O)NCc2ccco2)C1=O (configuration not stated),1,-15
